Shn3 3UTR inh = reduction of Shn3 3'UTR firefly luciferase signal, primary screen, Schnurri-3 inhibitor project, cell-based, Clone20 osteoblasts, set 2. Clone20 osteoblast Shn3 3'UTR firefly luciferase, 24 h. inhibition, % at 12.5 µM. 360,000 compounds, 0.52% hits;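 active = mean inhibition of at least 75% with every replicate also reaching 75%; inconclusive = mean inhibition at least 75% but some replicate below; inactive = mean inhibition below 75%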;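 note: 0% = median of neutral control wells and 100% = pilot-screen positive control compound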
Peg3 promoter = Peg3 promoter-driven luciferase inhibitors, primary screen, cell-based, HeLa, luciferase luminescence | inhibition, % at 20 µM | AID 588405, 2011 | HeLa PEG-Prom luciferase reporter, overnight | 360,000 compounds, 1.7% hits;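 active = inhibition of at least 50% at 20 µM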
KKLEB cytotox = cytotoxicity in KKLEB CF airway cells, primary screen, cytotoxicity control for CF NF-kB inhibitor project, cell-based, uHTS, fluorescence assay plates; AID 602141, 2011; activity change (cytotoxicity), % at 5 µM; KKLEB CF airway cells viability, ATPlite luminescence, overnight; stronger effect = lower value; cells stimulated with P. aeruginosa culture filtrate; 360,000 compounds, 0.36% hits;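 active = corrected activity change at or below -50% at 5 µM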
MITF TRPM1 inh = inhibitors of MITF-dependent TRPM1 promoter reporter, primary screen, cell-based, SK-MEL-5, single point, luciferase | SK-MEL-5 TRPM1 promoter luciferase, 24 h | AID 488899, 2010 | 330,000 compounds, 0.83% hits | inhibition, % at 12.5 µM;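 active = mean inhibition across replicates of 60% or more, whatever share of single replicates reaches that level; inconclusive = some that reach 60%, reason not given; inactive = mean inhibition across replicates below 60%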
CF NFkB inh = inhibitors of PAF-induced NF-kB signaling, primary screen, cell-based, GFP fluorescence, uHTS; KKLEB NF-kB-GFP reporter, GFP fluorescence overnight; inhibition, % at 5 µM; 360,000 compounds, 0.86% hits;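 active = at least 50% inhibition at 5 µM, scaled per plate between neutral and stimulator controls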;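 note: PAF is a Pseudomonas aeruginosa culture filtrate used as stimulus; plate controls were PAF-stimulated DMSO wells for no effect and unstimulated DMSO wells for full effect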
HIF-2a block = HIF-2a reporter inhibitors, primary screen, luminescence, 786-0 RCC cells; AID 624352, 2012; 786-0 RCC cells HIF-2a reporter, luciferase luminescence, overnight; 360,000 compounds, 0.72% hits; inhibition, % at 18.8 µM;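 active = inhibition of the luminescence signal of 40% or more relative to plate controls, in a single-dose primary screen at 18.75 µM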
Mdm2-MdmX confirm = retested Mdm2-MdmX interaction blockers, confirmation, cell-based, luminescence, single concentration, set 2 | shares compounds with HIF-2a block | SaOS-2 split-luciferase Mdm2/MdmX complementation | inhibition, % at 8 µM | 740 compounds, 99% hits | AID 504601, 2011;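 active = mean inhibition of the luminescence signal across two replicates at or above 26 percent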
HIF-2a conf = HIF-2a reporter inhibitor retest, confirmation, luminescence, 786-0 RCC cells. shares compounds with HIF-2a block. HIF-2a luciferase reporter luminescence, overnight. inhibition, % at 18.8 µM. 1,800 compounds, 56% hits. AID 651580, 2012;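 active = mean inhibition across four replicates of at least 40 percent at the single tested concentration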
HIF-1a cs = HIF-1a luciferase reporter signal reduction – MiaPaCa-2 cells, single concentration, counter-screen for HIF-2a inhibitor project, confirmation; MiaPaCa-2 HIF-1a luciferase reporter, desferoxamine, overnight; shares compounds with HIF-2a block; inhibition, % at 18.8 µM; AID 651589, 2012; 1,800 compounds, 72% hits;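 active = mean inhibition of the reporter signal across four replicates at the single tested dose of 50% or more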
* = called active by the depositor; ? = inconclusive; nt = not tested or not shown. Only some compounds are listed: those with a hit (about 2.8% of all), similar ones and a draw of the others.

SMILES | Shn3 3UTR inh | Peg3 promoter | KKLEB cytotox | MITF TRPM1 inh | CF NFkB inh | HIF-2a block | HIF-2a conf | HIF-1a cs | others
CCn1cc(CN2CCCC(C(=O)c3sccc3C)C2)cn1 (stereo not drawn) | 13 | 22 | -4 | 4 | 16 | 9 | nt | nt
COc1cc([N+](=O)[O-])c2ncccc2c1[N+](=O)[O-] | 26 | 48 | -2 | nt | 28 | 43* | 1 | 78*
C[C@H]1C/C=C/[C@H]2[C@H](O)[C@H](C)[C@@](C)(O)[C@H]3[C@H](Cc4ccccc4)NC(=O)[C@]32[C@H](O)/C=C/[C@](C)(O)C1 | 13 | 15 | -17 | nt | -8 | -1 | nt | nt
Cc1cccc(OP(=O)(NCc2ccccc2)Oc2cccc(C)c2)c1 | 71 | 34 | -10 | -11 | 6 | 68* | 0 | 80*
CC[C@H](C)[C@@H]1NC(=O)CNC(=O)c2csc(n2)[C@H](C(C)(C)O)OC(=O)C(C)(C)[C@H](CCCC(C)(Cl)Cl)OC(=O)c2csc1n2 | 56 | 65* | -91* | nt | 83* | 42* | 44* | 88*
COC(=O)C1=C(c2ccc(OC(F)(F)F)cc2)C[C@@H]2CC[C@H]1N2C(=O)NC(C)C | -5 | 10 | 10 | 1 | -10 | 5 | nt | nt
O=c1[nH]c2ccccc2n1C1CCN(C(CCc2ccccc2)c2nnnn2Cc2ccccc2)CC1 (stereo not drawn) | 85* | 97* | -82* | nt | 84* | 67* | -20 | 105*
CC(=O)O[C@H]1C[C@@H]2OC3C=C(C)CCC3(C)[C@@]1(C)[C@@]21CO1 (stereo partly drawn) | 98* | 96* | -19 | 66* | 90* | 48* | 64* | 102*
CC(=O)C1CCC2C3CCC4CC(O)CCC4(C)C3CCC12C (stereo not drawn) | 8 | 10 | 18 | -1 | -10 | 13 | nt | nt
C=Cn1ccnc1P(=S)(c1ccn(C)c1)c1nccn1C=C | -17 | 0 | 2 | 6 | -15 | -6 | nt | nt
c1ccc(-c2ccc(CN3Cc4ccccc4-n4nncc4C3)cc2)cc1 | 83 | 10 | 10 | nt | -46 | -10 | nt | nt
CCOP(=S)(NN(Cc1ccccc1)C(=O)c1ccccc1)OCC | -7 | 21 | -1 | -14 | -6 | 21 | nt | nt
CC(N)C(=O)NC1C2C(=C(O)CC(O)C2O)C(=O)OC1(C)C(Cl)Cl (stereo not drawn) | 96* | 96* | -31 | 66* | 87* | 45* | 57* | 104*
COc1ccc(-n2nnnc2C(CCSC)N2CCC3(CC2)C(=O)NCN3c2ccccc2)cc1 (stereo not drawn) | 19 | 25 | -16 | nt | 12 | 12 | nt | nt
COc1cc(/C=N/n2cnnc2)ccc1OC(=O)N(C)C | 3 | 5 | 20 | 2 | 2 | 7 | nt | nt
Nc1ncnc2c1ncn2[C@@H]1O[C@H](COP(=O)(O)CP(=O)(O)O)[C@@H](O)[C@H]1O | -18 | -11 | -3 | 2 | -4 | -27 | nt | nt
COc1ccc(/C=C/C(=O)c2c(O)n(CCC3=CCCCC3)c(=O)[nH]c2=O)cc1 | -4 | 7 | 2 | -6 | -18 | 53* | 33 | 65*
CC(C)(O)C(=O)Nc1ccc([N+](=O)[O-])c(C(F)(F)F)c1 | 17 | -8 | 8 | 0 | 7 | 0 | nt | nt
CC(C)C[C@H]1COc2cc(N3CCN(C)CC3)ccc2S(=O)(=O)N1 | nt | nt | nt | nt | nt | 2 | nt | nt
COc1cc2c(cc1OC)CN(c1ccc([N+](=O)[O-])c(C(F)(F)F)c1)CC2 | 61 | 27 | -9 | -2 | -12 | 46* | -12 | 36
C=C1C(=O)O[C@H]2[C@H]1[C@H](OC(=O)CC(=O)O[C@@H]1C[C@@H](C)[C@@H]3C=CC(=O)[C@@]3(C)[C@H]3OC(=O)C(=C)[C@H]13)C[C@@H](C)[C@H]1C=CC(=O)[C@]12C | 85 | 22 | -8 | 10 | 47 | -3 | nt | nt
CC1(C)CN=C(NCc2ccccc2Cl)S1 | 2 | -39 | -8 | -17 | 1 | -100 | nt | nt
O=C(c1ccccc1)C(CN1CCCC1)c1ccccc1 (stereo not drawn) | ? | 105* | -50 | nt | 68* | 89* | 31 | 79*
CC[C@]12C=CCN3CCC4(c5cc(Br)c(OC)cc5N(C)C4[C@@](O)(C(=O)OC)[C@@H]1OC(C)=O)C32 (stereo partly drawn) | 0 | 12 | -18 | 6 | 16 | 40* | -4 | 15
CCC(C)n1c(O)c(C=Nc2cccc(C(F)(F)F)c2)c(=O)[nH]c1=S (stereo not drawn) | -9 | 6 | 3 | 5 | 9 | 31 | nt | nt
SMILES | Shn3 3UTR inh | Peg3 promoter | KKLEB cytotox | MITF TRPM1 inh | CF NFkB inh | HIF-2a block | HIF-2a conf | HIF-1a cs | others
O=C(O)c1ccc(-[n+]2c(-c3ccccc3)cc(-c3ccccc3)cc2-c2ccccc2)cc1 | 0 | -21 | -5 | -9 | 22 | -7 | nt | nt
COc1cc(/C=C/[N+](=O)[O-])ccc1OC(=O)c1cccnc1 | -8 | 88* | 1 | 32 | 34 | 42* | 54* | 45
CCCCC1(CC)COP(=O)(OCC(Cl)(Cl)Cl)OC1 (stereo not drawn) | 30 | 10 | -6 | -11 | 7 | 5 | nt | nt
CCN1C[C@]2(COC(=O)c3ccccc3N)CC[C@H](OC)C34[C@@H]5C[C@H]6[C@H](OC)[C@@H]5[C@](O)(C[C@@H]6OC)[C@@](O)([C@H]13)[C@@H](OC)[C@@H]42 | 3 | 1 | -4 | 2 | -11 | 18 | nt | nt
CN(Cc1cccc(-c2ccncc2)c1)C(=O)Oc1ccccc1Cc1ccccc1 | nt | nt | nt | nt | nt | 2 | nt | nt
CC(C)OP(=O)(OC(C)C)C(NCc1ccccc1)c1ccccc1 (stereo not drawn) | 7 | 8 | -3 | -11 | 12 | 26 | nt | nt
Cc1cc([N+](=O)[O-])c2ccccc2[n+]1[O-] | ? | 108* | -12 | 78* | -8 | 48* | nt | nt | Mdm2-MdmX confirm=103*

Screening data from PubChem.
